Reference: PubChem BioAssay AID651604 (The Scripps Research Institute Molecular Screening Center, 2012)
The campaign covered roughly 1,500 compounds. About 1,400 (93%) were called active. No stated cut-off is given here; in the data, active means inhibition above about 9.5%; inactive means the rest. The set was probably picked from earlier hits. These entries were drawn from the full list.

Experiment: PGV04 antibody small-molecule binding – biochemical, TR-FRET, distinct HIV envelope site, counter-screen for PG9 antibody binder project (AID 651604)
Settings: TR-FRET PGV04 antibody-gp120 binding, at 6.7 µM, hits give high values

Row | SMILES | inhibition
1 | N#CC1=C(N)Oc2c(c(=O)oc3ccccc23)C1c1ccccc1OC(=O)c1cccs1 (configuration not stated) | 28% (active)
2 | CCN(CC)C(=O)c1ccc(NC(=O)c2sccc2-c2ccccc2)cc1 | 25.4% (active)
